# In PubChem BioAssay:
# Results filed as inconclusive are left out. Calls of active or inactive are those of the source. Unless noted, cut-off not given; nearly all actives show AC50 up to about 23 µM.
# What was measured:
# [1] = growth inhibition of DIPG glioma cells, dose response, cell-based, SU-DIPG-IV, MIPE4.0, CellTiter-Glo, qHTS (AID 1347063; cut-off not given, nearly all actives have AC50 up to about 30 µM;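 further: compound exposure lasted 48 hours before the viability readout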); conditions: SU-DIPG-IV viability, CellTiter-Glo ATP luminescence
# [2] = growth inhibition of DIPG glioma cells, dose response, cell-based, SU-DIPG-XIII, MIPE5.0, CellTiter-Glo, qHTS (AID 1347064); conditions: SU-DIPG-XIII viability, CellTiter-Glo ATP luminescence;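 on AC50: cells exposed to compound for 48 hours before the viability read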
# [3] = growth inhibition of DIPG glioma cells, dose response, cell-based, JHH-DIPG-1, MIPE4.0, CellTiter-Glo, qHTS (AID 1347062; cut-off not given, nearly all actives have AC50 up to about 27 µM); conditions: JHH-DIPG-1 viability, CellTiter-Glo ATP luminescence
# [4] = growth inhibition of DIPG glioma cells, dose response, cell-based, SU-DIPG-XVII, MIPE5.0, CellTiter-Glo, qHTS (AID 1347060; cut-off not given, nearly all actives have AC50 up to about 26 µM;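 on AC50: cells exposed to compound for 48 hours before viability readout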); conditions: SU-DIPG-XVII viability, CellTiter-Glo ATP luminescence
# [5] = growth inhibition of DIPG glioma cells, dose response, cell-based, SU-DIPG-XIII, MIPE4.0, CellTiter-Glo, qHTS (AID 1347061; cut-off not given, nearly all actives have AC50 up to about 37 µM;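 further: cells exposed to compound for 48 hours before readout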); conditions: SU-DIPG-XIII viability, CellTiter-Glo ATP luminescence
# [6] = system: Aerobactin synthetase IucA (Klebsiella pneumoniae); assay: IucA aerobactin synthetase inhibitors, biochemical, Tocris library, absorbance (AID 1345561; call rule not given here;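 further: 100% = enzyme without compound and 0% = no enzyme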); conditions: purified IucA enzyme assay, absorbance (OD) read-out; stronger effect = lower value;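 tested at 8 µM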
# [7] = differential killing of epithelial or mesenchymal cells, primary screen, imaging, PC-3E GFP, TEM4-18 mCherry, co-culture (AID 1345086;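 active means compounds killing one labelled cell type while sparing the other, by normalised counts and ratio limits, not self-fluorescent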;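 on all read-outs here: cells exposed to compound for 72 h before imaging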;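 on red/green cell ratio (normalised): normalised mesenchymal count divided by normalised epithelial count so high means epithelial killing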); conditions: imaging cell counts, at 1 µM; for red/green cell ratio (normalised): actives lie on both sides, counts scaled to control wells, 1 = unselective
# [8] = measured here: epithelial PC-3E GFP cell survival
# [9] = measured here: mesenchymal TEM4-18 mCherry cell survival
smiles,measurement,setting,value
COc1cc(/C=C/C(=O)CC(=O)/C=C/c2ccc(O)c(OC)c2)ccc1O,AC50,[1],30.3 µM (active)
same,AC50,[2],16.6 µM (active)
C[C@H]1O[C@@H](n2cc(F)c(=O)[nH]c2=O)[C@H](O)[C@@H]1O,outcome,[3],inactive
CC(C)(C)NC(=O)[C@H]1CC[C@H]2[C@@H]3CC[C@H]4NC(=O)C=C[C@]4(C)[C@H]3CC[C@]12C,outcome,[4],inactive
same,AC50,[5],11.8 µM (active)
CC1(C)O[C@H]2CC(=O)OC[C@]23[C@H]2CC[C@@]4(C)[C@H](c5ccoc5)OC(=O)[C@H]5O[C@]54[C@]2(C)C(=O)C[C@@H]13,outcome,[3],inactive
same,outcome,[1],inactive
C[C@@](Cc1ccc(O)c(O)c1)(NN)C(=O)O,remaining activity,[6],93.6% (inactive)
CCOC(=O)O[C@]1(C(=O)OCCl)CC[C@H]2[C@@H]3CCC4=CC(=O)C=C[C@]4(C)[C@H]3[C@@H](O)C[C@@]21C,outcome,[4],inactive
same,outcome,[5],inactive
same,outcome,[3],inactive
same,outcome,[2],inactive
CCCCC(=O)O[C@]1(C(=O)CO)[C@@H](C)C[C@H]2[C@@H]3CCC4=CC(=O)C=C[C@]4(C)[C@@]3(F)[C@@H](O)C[C@@]21C,outcome,[4],inactive
CNC[C@H](O)c1ccc(O)c(O)c1,outcome,[4],inactive
same,outcome,[5],inactive
same,outcome,[3],inactive
same,outcome,[1],inactive
same,outcome,[2],inactive
CC1(C)O[C@@H]2C[C@H]3[C@@H]4C[C@H](F)C5=CC(=O)C=C[C@]5(C)[C@@]4(F)[C@@H](O)C[C@]3(C)[C@]2(C(=O)CO)O1,outcome,[4],inactive
same,outcome,[5],inactive
same,outcome,[3],inactive
same,outcome,[2],inactive
Cc1onc(-c2ccccc2)c1C(=O)N[C@@H]1C(=O)N2[C@@H]1SC(C)(C)[C@@H]2C(=O)O,outcome,[5],inactive
same,outcome,[3],inactive
same,outcome,[1],inactive
COC(=O)[C@@H]1[C@H]2C[C@H]3c4[nH]c5ccccc5c4CCN3C[C@@H]2CC[C@@H]1O,outcome,[4],inactive
same,outcome,[5],inactive
same,outcome,[3],inactive
same,outcome,[2],inactive
CCCCOc1ccc(CC(=O)NO)cc1,red/green cell ratio (normalised),[7],1.05 (inactive)
same,normalised cell number,[7]; [8],0.59
same,normalised cell number,[7]; [9],0.61
same,AC50,[5],23.5 µM (active)
same,AC50,[1],20.9 µM (active)
same,outcome,[2],inactive
CC1=C(C(=O)O)N2C(=O)[C@@H](NC(=O)[C@H](N)C3=CCC=CC3)[C@H]2SC1,outcome,[3],inactive
NC(=O)c1ncn([C@@H]2O[C@H](CO)[C@@H](O)[C@H]2O)c1O,outcome,[4],inactive
same,outcome,[5],inactive
same,outcome,[2],inactive
C=C[C@@]1(C)CC(=O)[C@]2(O)[C@@]3(C)[C@@H](O)CCC(C)(C)[C@@H]3[C@H](O)[C@H](OC(C)=O)[C@@]2(C)O1,remaining activity,[6],113% (inactive)
NC[C@H](O)c1ccc(O)c(O)c1,outcome,[4],inactive
same,outcome,[1],inactive
O=C(N[C@H](CO)[C@H](O)c1ccc([N+](=O)[O-])cc1)C(Cl)Cl,red/green cell ratio (normalised),[7],0.78 (inactive)
same,normalised cell number,[7]; [8],1.21
same,normalised cell number,[7]; [9],0.95
same,outcome,[3],inactive
same,outcome,[1],inactive
CCN1CCN(C(=O)N[C@@H](C(=O)N[C@@H]2C(=O)N3C(C(=O)O)=C(CSc4nnnn4C)CS[C@H]23)c2ccc(O)cc2)C(=O)C1=O,AC50,[4],26.3 µM (active)
same,outcome,[2],inactive
Cc1cc(C(C)(C)C)cc(C)c1CC1=NCCN1,red/green cell ratio (normalised),[7],1.16 (inactive)
same,normalised cell number,[7]; [8],1.07
same,normalised cell number,[7]; [9],1.24
same,outcome,[2],inactive
